This note sets out measurements from ChEMBL document CHEMBL3988442, “University of Dundee, Small-Polar-MMV Screening Library” (2021).

About 13,000 (27%) of roughly 48,000 compounds showed an effect of 50% or more. The list shows a part of the results.

The experiment deals with Wolbachia pipientis. As to the kind of experiment: Anti-Wolbachia Cell-Based Screen. In kind it is functional. Also noted: scale not given: in the data most compounds retested in dose-response had high values. To be noted: 5 µM.
As for `CC(C)(C)CN1CCCC2(CCN(C(=O)c3cn[nH]c3)C2)C1` (stereo unspecified), the “Percent Effect” value is reported as -0.3441%. In the case of `Cc1ccccc1-n1cc(-c2ccnc(N3CCCC(O)C3)n2)cn1` (stereo unspecified), the “Percent Effect” value worked out at 107.7%. In the case of `CNS(=O)(=O)c1cccc(CNC(=O)c2cnn(C)c2C)c1` it was -2.681%; in that of `Cc1ccc(C2(CN3CCN(c4ncccn4)CC3)CCNCC2)nc1`, -14.8%; in that of `CCC(NC(=O)C(C)(C)C)c1ccccc1C` (stereo unspecified), 109.5%. With `COC(=O)c1cc2c(OC)c(C)c(OC)cc2[nH]1`, the “Percent Effect” value was 95.02%.

Consider `N#Cc1ccccc1CN1CCC2(CC1)CC(c1ccccc1)C(=O)N2` (stereo unspecified), for which the “Percent Effect” value is recorded as 15.31%.

On to `Cc1nn(Cc2ccc(C(=O)NCCCN3CCOCC3)o2)c(C)c1Cl`, for which the “Percent Effect” value is on record as 123.2%. For the compound `CCc1nccn1C1CCCN(C(=O)c2ccnc(C)n2)C1` (stereo unspecified), the “Percent Effect” value is reported as 1.971%. Take `COCc1nc(C(=O)N2CCCC(n3ccnc3)C2)cs1` (stereo unspecified): the “Percent Effect” value is given as 102.7%.

On to `Cc1ccc2c(c1C)OCC2NCc1ccc(C#N)cc1` (stereo unspecified), for which the “Percent Effect” value is listed as 6.111%. `CS(=O)(=O)N[C@@H]1CCO[C@]2(CCN(CC3CCOCC3)C2)C1.O=C(O)C(F)(F)F`: the “Percent Effect” value is -3.641%.

With `N#CCCN(Cc1ccco1)C(=O)CN1CCCC1c1cccs1` (stereo unspecified), the “Percent Effect” value is reported as -7.66%. Next, `CC(C)Oc1ncnc2c1CCN(Cc1ccco1)CC2.O=C(O)C(F)(F)F`: 2.851%. On to `CC(=O)CCC(=O)N1CCC2(CC1)N=C(CCC(C)C)NC2=O`, for which the “Percent Effect” value amounted to -5.676%.

With `O=C(O)C[C@@H]1CCN(C(=O)C2CCCC2)C[C@@H]1CCN1CCCCC1`, the “Percent Effect” value is recorded as 3.998%. In the case of `CCN(Cc1noc(CC(C)C)n1)C[C@]1(O)CCCN2CCCC[C@@H]21`, the “Percent Effect” value is given as 2.054%. With `CCNC(=O)[C@@H]1C[C@H](N)CN1C1CCN(c2ccccc2OC)CC1`, the “Percent Effect” value is -4.243%.

Take `COCCN1CCO[C@@H]2CN(C(=O)NCc3ccccc3)CC[C@@H]2C1.O=C(O)C(F)(F)F`: the “Percent Effect” value is given as -7.267%. Turning to `O=C(CCS(=O)(=O)C1CCCC1)N1CCC(O)(C(F)(F)F)C1` (stereo unspecified), the “Percent Effect” value came to -5.456%. Next, `Cc1csc(N2CCC(NCC3(O)CCc4ccccc43)CC2)n1` (stereo unspecified): -8.914%; `CCCN1CCCC2(CCN(S(=O)(=O)c3cccnc3)C2)C1=O` (stereo unspecified): 3.088%.

`O=C(c1ccc(N2CCCCCC2)nn1)N1CCc2ccccc21`: the “Percent Effect” value is 130.8%. Next, `CC(C)c1nnc(NCc2cc3n(n2)CCN(C2CCCCC2)C3)s1`: 8.692%; `CN(C)CCN1CCC2(CCCN(C(=O)C3CCC3)C2)CC1.O=C(O)C(F)(F)F.O=C(O)C(F)(F)F`: -7.862%.

With `CCC(=O)N1CCc2onc(CNS(C)(=O)=O)c2C1`, the “Percent Effect” value amounted to 86.89%.

`CCOc1c(OC)cc(/C=C/c2ncc(C(=O)NC)s2)cc1OC`: the “Percent Effect” value was -0.7468%. In the case of `Cc1cncc(C(=O)NCC2COCc3c(C)nnn3C2)c1` (stereo unspecified) it was -1.908%. With `Cc1noc(C2CCN(C(=O)c3cc(Br)ccc3F)CC2)n1`, the “Percent Effect” value is given as 2.952%. In the case of `COc1ccc(S(=O)(=O)NC(=O)COC2CCCCC2)cc1C` it was 99.33%. Next, `CC(C)Cc1noc(CN2CCN(c3nccs3)CC2)n1`: -10.34%; `CN(C)CCNC(=O)c1nc2c(o1)CN(c1ncccn1)C2`: -6.07%; `CCC(CC)c1cc(CNC(=O)N2CCC[C@@H]2CO)on1`: -2.754%. As to `N#Cc1ccc(CN2CCCCC2Cn2cncn2)c(F)c1` (stereo unspecified), the “Percent Effect” value is given as -2.215%.

Regarding `Cn1cc(C(=O)N2CCC(c3nccn3Cc3ccncc3)CC2)cn1`, the “Percent Effect” value is reported as -25.63%. For the compound `Cc1ccc(C(=O)NCCCS(C)(=O)=O)c(=O)[nH]1`, the “Percent Effect” value is on record as 0.8619%.

As for `O=C(NC[C@H]1OC[C@@H](NC2CCC(F)(F)CC2)[C@@H]1O)C1CC1`, the “Percent Effect” value is -11.71%. In the case of `Cc1cnccc1NCCNC(=O)[C@H]1CNC[C@H](C(=O)N2CCCC2)C1` it was 142%. In the case of `CCOC(=O)C1CCN(C(=O)c2cnn(-c3ccc(C)cc3)c2N)CC1` it was 105.1%. Next, `CN(C)S(=O)(=O)N1CC[C@]2(C[C@@H](OCC3CC3)CO2)C1`: 9.447%.

As for `Cc1ccn(-c2ccccc2NCc2scnc2C)n1`, the “Percent Effect” value is -9.292%.

In the case of `O=S(=O)(c1cccc(F)c1)N1C[C@@H]2CC[C@H](C1)N(Cc1ccccc1)C2`, the “Percent Effect” value is 7.587%. Next, `O=C(c1ccc(CN2CC(n3cccn3)C2)cc1)N1CCCC1`: 6.953%. With `CCN1CC2(CC1=O)CN(C(=O)NC(C)C)CCN(S(C)(=O)=O)C2` (stereo unspecified), the “Percent Effect” value was determined as 100.8%.

In the case of `CS(=O)(=O)N1C[C@@H]2OCC(=O)N(CC3CCC3)[C@@H]2C1`, the “Percent Effect” value is listed as -1.197%.

Regarding `Cc1ncoc1C(=O)N1C[C@@H]2COC[C@]2(c2nnc(C3CC3)o2)C1`, the “Percent Effect” value is 19.81%.
